# Reference: PubChem BioAssay (NCI)
# The panel holds about 79,000 compounds, 15% with a hit somewhere; the sample as a whole holds those more often. Unmarked numbers belong to inactive results. Active and inactive are the calls of the source. No stated cut-off is given here; in the data, active means growth inhibition above about 70%; inactive means the rest.
# What was measured:
# [1] = NCI Yeast Anticancer Drug Screen. Data for the rad50 strain (AID 155);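 further: 0% = growth of vehicle-only cultures of the same strain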; details: S. cerevisiae rad50 strain growth inhibition; at 50.0 µM; stronger effect = higher value
# Method in brief: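 Inhibition values express reduced yeast growth in compound-treated cultures relative to vehicle-treated controls.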
# [2] = NCI Yeast Anticancer Drug Screen. Data for the mec2-1 strain (AID 157); details: S. cerevisiae mec2-1 strain, at 50.0 µM, stronger effect = higher value
# Method in brief: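 Cells of the genetically defined mec2-1 yeast strain are incubated with test compound. Inhibition of growth is calculated against vehicle-treated controls.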
# [3] = NCI Yeast Anticancer Drug Screen. Data for the sgs1 mgt1 strain (AID 161);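 further: 0% = growth of cultures given vehicle only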; details: S. cerevisiae sgs1 mgt1 strain, at 50.0 µM, stronger effect = higher value
# Method in brief: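 Genetically altered yeast, compound exposure, growth inhibition relative to vehicle.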
# [4] = NCI Yeast Anticancer Drug Screen. Data for the cln2 rad14 strain (AID 165);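 further: 0% = growth equal to vehicle treated cultures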; details: S. cerevisiae cln2 rad14 strain, at 50.0 µM, stronger effect = higher value
# Method in brief: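 The screen exposed genetically defined yeast (cln2 rad14) to test compounds and scored growth inhibition relative to vehicle-treated controls.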
# [5] = NCI Yeast Anticancer Drug Screen. Data for the bub3 strain (AID 167); details: S. cerevisiae bub3 mutant strain, at 50.0 µM, stronger effect = higher value
# Method in brief: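 Steps: expose the mutant yeast strain to compound; grow alongside vehicle-treated cultures; measure growth; express inhibition against the vehicle cultures.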
# [6] = NCI Yeast Anticancer Drug Screen. Data for the mlh1 rad18 strain (AID 175); details: S. cerevisiae mlh1 rad18 strain growth inhibition; at 50.0 µM; stronger effect = higher value
# Method in brief: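 Compound-treated yeast growth, normalised to vehicle controls. Strain bears defined DNA repair mutations.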
SMILES,growth inhibition [1],growth inhibition [2] [%],growth inhibition [3] [%],growth inhibition [4] [%],growth inhibition [5] [%],growth inhibition [6]
CSCCCNC(=O)c1csc(-c2csc(CCNC(=O)[C@@H](NSc3ccccc3[N+](=O)[O-])[C@@H](C)O)n2)n1,0.15%,6.05,1.3,-22.1,0.95,18.9%
C[CH2][Ge]([CH2]C)[CH2]C.C[CH2][Ge]([Cl])[CH2]C,76.3% (active),3.45,52.9,-10.2,41.8,74.5% (active)
CC(C)(C)CNC(=S)Nc1ccccc1,3.45%,2.6,3.4,3.55,-2.05,10%
COC(=O)c1c2c(cc3c1CC1(C3)Cc3ccc4c(c3C1=O)CCC4)CCC2 (stereo not drawn),12.5%,14.4,-7.35,-13.8,-21.1,-86%
O=C(O)c1cc2oc3ccccc3c2cc1O,2.4%,-7.5,18.6,4.4,2.4,23.3%
COc1ccc(C=Nc2c(O)ccc3ccccc23)cc1OC,12.6%,-11.6,-24.9,-15.3,-17.4,-0.75%
O=[N+]([O-])c1ccc(Sc2cccs2)c([N+](=O)[O-])c1,-12.8%,28.9,18.9,4.1,13.9,57%
Nc1ncnc2c1ncn2C1CCC(CP(=O)(O)O)C1 (stereo not drawn),-6.85%,-25.4,-23.4,-29.4,-5.45,-0.1%
C=CCNC(=O)N(CCC)CCCC(NC(C)=O)C(=O)NCc1ccccc1 (stereo not drawn),-9.75%,-27.5,-14.8,10.4,-17.1,-9.7%
CN1CCC(C)(c2ccccc2)C(=O)C1 (stereo not drawn),2%,3.85,11,-28.6,-10.3,12.7%
CC(C)C(=O)Nc1ccccc1-c1ccccc1,14.3%,-1.45,-9.35,-1.4,0.05,8.8%
CC(=O)Nc1nc2nccn2c(=O)[nH]1,-5.7%,-3.1,-6.5,-28.3,-2.4,2%
Cc1ccc(C(=O)C[N+]2(C)CCOCC2)cc1,15.8%,-7.5,16.6,-21.9,8.4,20.4%
CN1C(=O)c2ccccc2C(O)(c2ccccc2)C1(O)c1ccccc1 (stereo not drawn),-6.3%,-20.9,-26.7,12.2,-12.2,-38.9%
Cc1ccc(C(=O)Cc2nc3c([nH]c2=O)c(C)nn3-c2ccccc2)c(C)c1,2.6%,-27.5,2.55,12.7,-0.85,4.7%
C=CCC(OCCC)c1ccc2c(c1)OCO2 (stereo not drawn),-7.1%,0.6,-0.65,5.05,3.4,-12.6%
COC(=O)CCC(C)C1CCC2C3CCC4CC5CCC4(C)C3(O5)C(Br)C(Br)C12C (stereo not drawn),-11.8%,-48.1,-32.5,-33,-25.5,-4.8%
CCCCOCN(COCCCC)CC(C)(C)C,20.9%,14.7,-10.8,14.7,19.4,19.3%
CCOC(=O)c1c[nH]c2ccc(-c3ccccc3)cc2c1=O,4.65%,39.8,4.6,20.4,40.7,24.9%

SMILES,growth inhibition [1],growth inhibition [2] [%],growth inhibition [3] [%],growth inhibition [4] [%],growth inhibition [5] [%],growth inhibition [6]
O=C(NCCCn1ccnc1[N+](=O)[O-])C(=O)NCCCn1ccnc1[N+](=O)[O-],9.3%,-12.2,-19.5,-8.95,-32,-23.4%
CCOC(=O)CC1CN(C(=O)c2ccccc2)CCC12OCCO2 (stereo not drawn),-3.4%,-4.3,-4,-5.05,-2.35,-5.3%
COc1ccc(OC)c(C(=O)C=C(C(F)(F)F)C(F)(F)F)c1,-7.65%,-0.95,-3.8,-41.6,-9.3,58.9%
O=c1[nH]c(CCCc2ccccc2)c(Br)c(=O)[nH]1,-1.5%,-7.65,3.35,-4.35,15.1,24.4%
CCC(CC)C(=O)OCCCC1CCCO1 (stereo not drawn),12.9%,2.9,7.9,-3.25,-3.95,0.6%
O=C1CCCCCCCCCCC1Br (stereo not drawn),43.2%,3.15,34.4,31.9,23.3,21.4%
C1CCC2C(C1)CCCC2NC1=NCCO1 (stereo not drawn),1.75%,-23.7,7.85,12.8,-1.1,12.3%
CCOP(=O)(Cc1ccc(CP(=O)(OCC)OCC)n1C)OCC,-6.15%,-7.5,-13.7,17.4,-4.7,15.1%
COC(=O)C(CCS(=O)(=O)CC(=O)C(=O)Nc1cccc(C(C)=O)c1)C(=O)OC,-12.6%,-15.1,-16.1,-17.1,-26.2,-5.95%
CC[N+](C)(C)CCOP(=O)(c1ccccc1)c1ccccc1,2.4%,6.35,-15.1,4.6,-2.2,9.5%
C=CCn1c(SCc2ccccc2)nccc1=O,25.1%,-10.8,16.9,-33,7.15,8.9%
COc1cc(C(C)c2cc3c(cc2OCCNC(=O)COc2cc4c(cc2C(C)c2cc(OC)c(OC)c(OC)c2)OCO4)OCO3)cc(OC)c1OC (stereo not drawn),-31.9%,-28.6,-25.6,4.8,-19.6,-24.9%
O=CN(C1CCCCC1)C1CCCCC1,14.6%,15.6,11,8.8,1.5,0%
Cc1cc(Cl)c(=O)n(-c2ccccc2)n1,3.65%,-9.7,-9.95,-27.8,4.75,-16.1%
O=C1c2cscc2C(=O)c2c(OCc3ccccc3)ccc(OCc3ccccc3)c21,3.7%,6.65,-7.45,-5.3,1.95,7.4%
CCOC(=O)N1Cc2cc3ccc(OC)cc3nc2C1,6%,-4.15,-21.1,-10,-24.4,3.9%
O=C(O)c1ccccc1C(=O)CC(O)(C(F)(F)F)C(F)(F)F,-20.6%,9.9,-1.5,-31.3,-10.9,-20.9%
CC(=O)c1ccc2ccccc2c1O,2.6%,-11.7,-25.5,-11.1,-3,-5.45%
O=C(CSc1nc2[nH]ncc2c(=O)[nH]1)c1ccc(Cl)cc1,-37.2%,-36.6,-27.2,3.5,11.4,-34.2%
